# Reference: PubChem BioAssay (NCI)
# Compounds without any hit were thinned out: in the full panel of roughly 79,000, 15% have a hit. Values without a mark were called inactive. The source made the active and inactive calls. Rule as the data show it: active = growth inhibition above about 70%; inactive = the rest.
# Tests used:
# [1] = NCI Yeast Anticancer Drug Screen. Data for the rad52 strain (AID 147);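 also: 0% = growth of vehicle-treated control cultures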; conditions: S. cerevisiae rad52 mutant growth inhibition, stronger effect = higher value
# Outline: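 Yeast strain carrying a DNA damage repair alteration was exposed to test compounds. Growth inhibition was measured relative to vehicle-treated controls.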
# [2] = NCI Yeast Anticancer Drug Screen. Data for the wt1 strain (AID 149);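 also: 0% = growth of vehicle-treated wt1 cultures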; conditions: S. cerevisiae wt1 strain (SPY 50644) growth inhibition, stronger effect = higher value
# Outline: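 wt1 yeast, compound-treated; % growth inhibition vs vehicle control.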
# [3] = NCI Yeast Anticancer Drug Screen. Data for the rad50EPP+ strain (AID 151);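 also: 0% = growth of vehicle-treated control cultures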; conditions: S. cerevisiae rad50 mutant strain, stronger effect = higher value
# Outline: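 Yeast strain carrying rad50 alteration (rad50EPP+) exposed to compounds; growth inhibition measured relative to vehicle-treated controls.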
# [4] = NCI Yeast Anticancer Drug Screen. Data for the mgt1 strain (AID 153); conditions: S. cerevisiae mgt1 mutant growth inhibition, stronger effect = higher value
# Outline: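 Yeast mgt1 strain (DNA repair/cell-cycle alteration panel) exposed to compounds; growth inhibition measured relative to vehicle-treated controls.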
# [5] = NCI Yeast Anticancer Drug Screen. Data for the rad50 strain (AID 155);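 also: 0% = growth of vehicle-only cultures of the same strain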; conditions: S. cerevisiae rad50 strain growth inhibition, stronger effect = higher value
# Outline: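 Genetically altered yeast (DNA repair pathway); compound treatment; growth inhibition vs vehicle ctrl.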
# [6] = NCI Yeast Anticancer Drug Screen. Data for the mec2-1 strain (AID 157); conditions: S. cerevisiae mec2-1 strain, stronger effect = higher value
# Outline: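 mec2-1 yeast strain, carrying an alteration in DNA damage repair or cell cycle control, was exposed to compounds; growth inhibition was measured relative to vehicle-treated controls.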
# [7] = NCI Yeast Anticancer Drug Screen. Data for the rad14 strain (AID 159);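 also: 0% = growth of vehicle-treated control cultures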; conditions: S. cerevisiae rad14 strain growth inhibition, stronger effect = higher value
# Outline: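 Test compounds were applied to a repair-deficient yeast strain. Its growth was then compared with that of cultures given vehicle alone, and inhibition was expressed relative to those controls.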
# [8] = NCI Yeast Anticancer Drug Screen. Data for the sgs1 mgt1 strain (AID 161);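 also: 0% = growth of cultures given vehicle only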; conditions: S. cerevisiae sgs1 mgt1 strain, stronger effect = higher value
# Outline: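 This yeast growth screen uses a strain with defined DNA-repair lesions; compound-treated growth is compared with vehicle-treated growth.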
# [9] = NCI Yeast Anticancer Drug Screen. Data for the CLN2oe strain (AID 163);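 also: 0% = growth of vehicle-only control cultures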; conditions: S. cerevisiae CLN2oe strain, stronger effect = higher value
# Outline: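 Yeast cells carrying a defined cell-cycle control alteration were exposed to test compounds. Growth inhibition was scored against vehicle-treated control cultures.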
# [10] = NCI Yeast Anticancer Drug Screen. Data for the cln2 rad14 strain (AID 165);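 also: 0% = growth equal to vehicle treated cultures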; conditions: S. cerevisiae cln2 rad14 strain, stronger effect = higher value
# Outline: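 Yeast carrying cln2 and rad14 alterations (cell cycle control and DNA damage repair) were exposed to compounds. Growth inhibition was measured against vehicle-treated controls.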
# [11] = NCI Yeast Anticancer Drug Screen. Data for the bub3 strain (AID 167); conditions: S. cerevisiae bub3 mutant strain, stronger effect = higher value
# Outline: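 Yeast carrying a defined mutation is treated with each compound, and growth is compared with that of vehicle-exposed cells to give inhibition.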
# [12] = NCI Yeast Anticancer Drug Screen. Data for the mlh1 strain (AID 171);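 also: 0% = growth of vehicle-treated control cultures of the same strain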; conditions: S. cerevisiae mlh1 strain growth inhibition, stronger effect = higher value
# Outline: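 Yeast carrying a defined genetic alteration in DNA damage repair or cell cycle control were exposed to test compounds. Growth inhibition was measured relative to vehicle-treated controls.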
# [13] = NCI Yeast Anticancer Drug Screen. Data for the sgs1 strain (AID 173);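 also: 0% = growth of vehicle-only control cultures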; conditions: S. cerevisiae sgs1 mutant, stronger effect = higher value
# Outline: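 Yeast mutant strains carrying defined defects in DNA damage repair or cell cycle control were exposed to test compounds. Growth inhibition was scored against vehicle-treated controls.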
# [14] = NCI Yeast Anticancer Drug Screen. Data for the mlh1 rad18 strain (AID 175); conditions: S. cerevisiae mlh1 rad18 strain growth inhibition, stronger effect = higher value
# Outline: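 Growth inhibition of the yeast strain was measured after compound exposure and expressed relative to vehicle-treated controls. The strain carries defined defects in DNA damage repair.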
# [15] = NCI Yeast Anticancer Drug Screen. Data for the wt2 strain (AID 169);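 also: 0% = growth of vehicle-treated yeast cultures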; conditions: S. cerevisiae wt2 strain growth inhibition, stronger effect = higher value
# Outline: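 Yeast cells were exposed to test compounds, and growth inhibition was measured relative to vehicle-treated controls.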
# [16] = NCI Yeast Anticancer Drug Screen. Data for the rad18 strain (AID 177); conditions: S. cerevisiae rad18 mutant growth inhibition, stronger effect = higher value
# Outline: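 Yeast carrying a defined DNA damage repair alteration were exposed to compounds. Growth inhibition was expressed relative to vehicle-treated controls.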
# [17] = at 5.0 µM (retest, dose inferred, filed as 0.5)
# [18] = at 50.0 µM (retest, dose inferred, filed as 5.0)
compound,measurement,setting,value
C/C=C/SC(=Nc1ccccc1)Nc1ccccc1,growth inhibition,[1]; at 1.2 µM,-3%
same,growth inhibition,[1]; at 3.7 µM,-5%
same,growth inhibition,[1]; at 11.0 µM,-6%
same,growth inhibition,[1]; at 33.0 µM,-6%
same,growth inhibition,[1]; at 100.0 µM,99% (active)
same,growth inhibition,[2]; at 1.2 µM,-3%
same,growth inhibition,[2]; at 3.7 µM,0%
same,growth inhibition,[2]; at 11.0 µM,-7%
same,growth inhibition,[2]; at 33.0 µM,-15%
same,growth inhibition,[2]; at 100.0 µM,97% (active)
same,growth inhibition,[3]; at 1.2 µM,3%
same,growth inhibition,[3]; at 3.7 µM,3%
same,growth inhibition,[3]; at 11.0 µM,11%
same,growth inhibition,[3]; at 33.0 µM,23%
same,growth inhibition,[3]; at 100.0 µM,39%
same,growth inhibition,[4]; at 1.2 µM,-6%
same,growth inhibition,[4]; at 3.7 µM,-8%
same,growth inhibition,[4]; at 11.0 µM,-9%
same,growth inhibition,[4]; at 33.0 µM,-13%
same,growth inhibition,[4]; at 100.0 µM,98% (active)
same,growth inhibition,[5]; at 1.2 µM,-5%
same,growth inhibition,[5]; at 3.7 µM,-7%
same,growth inhibition,[5]; [17],-10%
same,growth inhibition,[5]; at 11.0 µM,-7%
same,growth inhibition,[5]; at 33.0 µM,-8%
same,growth inhibition,[5]; [18],78% (active)
same,growth inhibition,[5]; at 50.0 µM,88% (active)
same,growth inhibition,[5]; at 100.0 µM,98% (active)
same,growth inhibition,[6]; at 1.2 µM,-6%
same,growth inhibition,[6]; at 3.7 µM,-5%
same,growth inhibition,[6]; [17],-9%
same,growth inhibition,[6]; at 11.0 µM,-9%
same,growth inhibition,[6]; at 33.0 µM,-8%
same,growth inhibition,[6]; [18],67%
same,growth inhibition,[6]; at 50.0 µM,49.2%
same,growth inhibition,[6]; at 100.0 µM,98% (active)
same,growth inhibition,[7]; at 1.2 µM,-4%
same,growth inhibition,[7]; at 3.7 µM,-4%
same,growth inhibition,[7]; at 11.0 µM,-5%
same,growth inhibition,[7]; at 33.0 µM,-4%
same,growth inhibition,[7]; at 100.0 µM,99% (active)
same,growth inhibition,[8]; [17],-5%
same,growth inhibition,[8]; [18],71% (active)
same,growth inhibition,[8]; at 50.0 µM,90.8% (active)
same,growth inhibition,[9]; at 1.2 µM,-9%
same,growth inhibition,[9]; at 3.7 µM,-18%
same,growth inhibition,[9]; at 11.0 µM,-15%
same,growth inhibition,[9]; at 33.0 µM,-24%
same,growth inhibition,[9]; at 100.0 µM,97% (active)
same,growth inhibition,[10]; [17],2%
same,growth inhibition,[10]; [18],33%
same,growth inhibition,[10]; at 50.0 µM,2.3%
same,growth inhibition,[11]; at 1.2 µM,10%
same,growth inhibition,[11]; at 3.7 µM,8%
same,growth inhibition,[11]; [17],10%
same,growth inhibition,[11]; at 11.0 µM,7%
same,growth inhibition,[11]; at 33.0 µM,-12%
same,growth inhibition,[11]; [18],36%
same,growth inhibition,[11]; at 50.0 µM,92.5% (active)
same,growth inhibition,[11]; at 100.0 µM,98% (active)
same,growth inhibition,[12]; at 1.2 µM,-4%
same,growth inhibition,[12]; at 3.7 µM,-3%
same,growth inhibition,[12]; at 11.0 µM,-6%
same,growth inhibition,[12]; at 33.0 µM,-5%
same,growth inhibition,[12]; at 100.0 µM,98% (active)
same,growth inhibition,[13]; at 1.2 µM,-4%
same,growth inhibition,[13]; at 3.7 µM,-5%
same,growth inhibition,[13]; at 11.0 µM,-7%
same,growth inhibition,[13]; at 33.0 µM,-3%
same,growth inhibition,[13]; at 100.0 µM,98% (active)
same,growth inhibition,[14]; [17],-10%
same,growth inhibition,[14]; [18],70% (active)
same,growth inhibition,[14]; at 50.0 µM,66.3%
S=C1SCN(C2CCCCC2)CN1C1CCCCC1,growth inhibition,[1]; at 1.2 µM,-21%
same,growth inhibition,[1]; at 3.7 µM,-25%
same,growth inhibition,[1]; at 11.0 µM,-14%
same,growth inhibition,[1]; at 33.0 µM,-1%
same,growth inhibition,[1]; at 100.0 µM,55%
same,growth inhibition,[2]; at 1.2 µM,-21%
same,growth inhibition,[2]; at 3.7 µM,-29%
same,growth inhibition,[2]; at 11.0 µM,-29%
same,growth inhibition,[2]; at 33.0 µM,-21%
same,growth inhibition,[2]; at 100.0 µM,40%
same,growth inhibition,[3]; at 1.2 µM,-51%
same,growth inhibition,[3]; at 3.7 µM,-36%
same,growth inhibition,[3]; at 11.0 µM,-3%
same,growth inhibition,[3]; at 33.0 µM,44%
same,growth inhibition,[3]; at 100.0 µM,88% (active)
same,growth inhibition,[4]; at 1.2 µM,-72%
same,growth inhibition,[4]; at 3.7 µM,-45%
same,growth inhibition,[4]; at 11.0 µM,-2%
same,growth inhibition,[4]; at 33.0 µM,-23%
same,growth inhibition,[4]; at 100.0 µM,64%
same,growth inhibition,[5]; at 1.2 µM,-4%
same,growth inhibition,[5]; at 3.7 µM,-8%
same,growth inhibition,[5]; [17],44%
same,growth inhibition,[5]; at 11.0 µM,-1%
same,growth inhibition,[5]; at 33.0 µM,13%
same,growth inhibition,[5]; [18],99% (active)
same,growth inhibition,[5]; at 50.0 µM,47.5%
same,growth inhibition,[5]; at 100.0 µM,67%
same,growth inhibition,[6]; at 1.2 µM,-65%
same,growth inhibition,[6]; at 3.7 µM,-78%
same,growth inhibition,[6]; [17],56%
same,growth inhibition,[6]; at 11.0 µM,-64%
same,growth inhibition,[6]; at 33.0 µM,-28%
same,growth inhibition,[6]; [18],100% (active)
same,growth inhibition,[6]; at 50.0 µM,63.5%
same,growth inhibition,[6]; at 100.0 µM,58%
same,growth inhibition,[7]; at 1.2 µM,-31%
same,growth inhibition,[7]; at 3.7 µM,-25%
same,growth inhibition,[7]; at 11.0 µM,-24%
same,growth inhibition,[7]; at 33.0 µM,2%
same,growth inhibition,[7]; at 100.0 µM,45%
same,growth inhibition,[8]; [17],0%
same,growth inhibition,[8]; [18],94% (active)
same,growth inhibition,[8]; at 50.0 µM,72.3% (active)
same,growth inhibition,[9]; at 1.2 µM,-21%
same,growth inhibition,[9]; at 3.7 µM,-19%
same,growth inhibition,[9]; at 11.0 µM,-16%
same,growth inhibition,[9]; at 33.0 µM,-1%
same,growth inhibition,[9]; at 100.0 µM,19%
same,growth inhibition,[10]; [17],10%
same,growth inhibition,[10]; [18],81% (active)
same,growth inhibition,[10]; at 50.0 µM,31.1%
same,growth inhibition,[11]; at 1.2 µM,-18%
same,growth inhibition,[11]; at 3.7 µM,-10%
same,growth inhibition,[11]; [17],20%
same,growth inhibition,[11]; at 11.0 µM,-23%
same,growth inhibition,[11]; at 33.0 µM,22%
same,growth inhibition,[11]; [18],94% (active)
same,growth inhibition,[11]; at 50.0 µM,82.8% (active)
same,growth inhibition,[11]; at 100.0 µM,71% (active)
same,growth inhibition,[15]; at 1.2 µM,-37%
same,growth inhibition,[15]; at 3.7 µM,-35%
same,growth inhibition,[15]; at 11.0 µM,-39%
same,growth inhibition,[15]; at 33.0 µM,-22%
same,growth inhibition,[15]; at 100.0 µM,39%
same,growth inhibition,[12]; at 1.2 µM,-44%
same,growth inhibition,[12]; at 3.7 µM,-43%
same,growth inhibition,[12]; at 11.0 µM,-31%
same,growth inhibition,[12]; at 33.0 µM,-5%
same,growth inhibition,[12]; at 100.0 µM,79% (active)
same,growth inhibition,[14]; [17],34%
same,growth inhibition,[14]; [18],99% (active)
same,growth inhibition,[14]; at 50.0 µM,49.1%
same,growth inhibition,[16]; at 1.2 µM,-57%
same,growth inhibition,[16]; at 3.7 µM,-38%
same,growth inhibition,[16]; at 11.0 µM,-39%
same,growth inhibition,[16]; at 33.0 µM,-3%
same,growth inhibition,[16]; at 100.0 µM,64%
